The record followed here is PubChem BioAssay (EPA / NIEHS).

Assay [1] has as its target Oxysterols receptor LXR-alpha (Homo sapiens) (UniProt Q13133). Put plainly: ATG_LXRa_TRANS: Attagene TRANS-FACTORIAL HepG2 Assay for human Liver X Receptor alpha (LXRa) (AID 2282980). The following applies: HepG2 Attagene TRANS reporter, LXRa transactivation. An outline of the steps: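 Chemical-induced reporter mRNA measured by RT-PCR with fluorescent labelling and capillary electrophoresis after 24 h dosing of transiently transfected HepG2 cells expressing exogenous NR-Gal4 chimeras; increases scored against DMSO baseline.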

In assay [2] the target is Oxysterols receptor LXR-beta (Homo sapiens) (UniProt P55055). Put plainly: ATG_LXRb_TRANS: Attagene TRANS-FACTORIAL HepG2 Assay for human Liver X Receptor beta (LXRb) (AID 2282981). The following applies: HepG2 Attagene TRANS GAL4-LXRb reporter, mRNA. The gist of the method:
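Cells: HepG2, transiently transfected with GAL4-UAS reporter units plus LXRb-Gal4 fusion. Treatment: 24 h. Detection: reporter mRNA by RT-PCR, 6-FAM labelling, HpaI digestion, capillary electrophoresis.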

A short description of assay [3]: ATG_M_06_TRANS: Attagene TRANS-FACTORIAL HepG2 Assay for M06 Transcription Factor (Internal Marker) (AID 2282983).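 Further: reporter transcript level by RT-PCR then capillary electrophoresis fluorescence.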 As to conditions: HepG2 Attagene TRANS M06 internal marker reporter. An outline of the steps: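 Cells: HepG2, transient multi-reporter transfection. Exposure: 24 h. Detection: RT-PCR, 6-FAM labelling, HpaI digestion (2 h, 37 °C), capillary electrophoresis. Baseline: DMSO.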

The target in assay [4] is Transcriptional activator Myb (Homo sapiens) (UniProt P10242). Put plainly: ATG_Myb_CIS: Attagene CIS-FACTORIAL HepG2 Assay for human Myeloblastosis (Myb) Proto-Oncogene Transcription Factor (AID 2282986; active means hit-call score of the fitted dose curve at least 0.9, where 1 is the maximum; inactive means score below 0.9). As to conditions: HepG2 Attagene CIS-FACTORIAL Myb reporter transcription; actives raise or lower the signal. An outline of the steps:
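Using HepG2 liver cells bearing transiently transfected cis-promoter reporter constructs, the assay measures induction or loss of reporter mRNA after 24 hours of dosing. Detection used fluorescently labeled RT-PCR products separated by capillary electrophoresis.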

The target of assay [5] is Nuclear respiratory factor 1 (Homo sapiens) (UniProt Q16656). Put plainly: ATG_NRF1_CIS: Attagene CIS-FACTORIAL HepG2 Assay for human Nuclear Respiratory Factor 1 (NRF1) Orphan Gene (AID 2282987; active means hit-call score of the fitted dose curve at least 0.9, where 1 is the maximum; inactive means score below 0.9). The following applies: HepG2 NRF1 cis-element reporter, Attagene multiplex; actives raise or lower the signal. An outline of the steps: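 Reporter mRNA induction or loss in HepG2 cells after 24 h dosing; cis-regulated reporter constructs report endogenous transcription-factor activity. Quantified by RT-PCR/capillary electrophoresis fluorescence, DMSO-referenced.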
Sequence of Nuclear respiratory factor 1 (Homo sapiens) (Q16656 whole entry, looked up): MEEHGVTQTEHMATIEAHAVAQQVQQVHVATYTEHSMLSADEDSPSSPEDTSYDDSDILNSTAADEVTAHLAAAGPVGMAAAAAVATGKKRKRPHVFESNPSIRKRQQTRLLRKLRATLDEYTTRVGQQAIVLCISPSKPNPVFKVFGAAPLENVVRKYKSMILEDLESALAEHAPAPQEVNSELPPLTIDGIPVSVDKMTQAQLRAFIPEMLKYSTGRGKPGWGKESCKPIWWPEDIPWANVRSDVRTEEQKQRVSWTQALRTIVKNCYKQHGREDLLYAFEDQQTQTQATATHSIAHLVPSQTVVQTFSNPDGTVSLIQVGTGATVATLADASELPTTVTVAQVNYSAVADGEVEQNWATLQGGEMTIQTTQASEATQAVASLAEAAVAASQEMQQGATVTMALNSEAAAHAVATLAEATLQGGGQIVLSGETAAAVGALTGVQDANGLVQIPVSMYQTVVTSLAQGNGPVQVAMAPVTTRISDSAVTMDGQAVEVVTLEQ

Assay [6] in a line: ATG_NFI_CIS: Attagene CIS-FACTORIAL HepG2 Assay for human Nuclear Factor I (NFI) (AID 2282989; active means hit-call score of the fitted dose curve at least 0.9, where 1 is the maximum; inactive means score below 0.9). The following applies: HepG2 cis-regulatory reporter, NFI response element transcription; actives raise or lower the signal. An outline of the steps:
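Transfected HepG2 liver cells, exposed 24 h, supplied total RNA for oligo(dT) reverse transcription and reporter-specific PCR. Labelled, HpaI-cut fragments were sized by capillary electrophoresis; DMSO set the baseline for bidirectional fitting.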

A short description of assay [7]: ATG_M_32_TRANS: Attagene TRANS-FACTORIAL HepG2 Assay for M32 Transcription Factor (Internal Marker) (AID 2282984).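 Further: transcript level of a background control reporter unit measured by RT-PCR and capillary electrophoresis.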 As to conditions: HepG2 Attagene TRANS M32 internal marker reporter. An outline of the steps: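 Using transiently transfected HepG2 cells exposed to test chemicals for 24 h, reporter transcripts are converted to labelled cDNA fragments and quantified by capillary electrophoresis. DMSO defines the activity baseline.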

Assay [8] addresses Nuclear receptor subfamily 4 group A member 2 (Homo sapiens) (UniProt P43354). Kind of assay: ATG_NURR1_TRANS: Attagene TRANS-FACTORIAL HepG2 Assay for human Nuclear Receptor Related Protein 1 (NURR1) (AID 2282985). The following applies: HepG2 Attagene TRANS reporter, mRNA readout. An outline of the steps: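 Cells: HepG2, transiently transfected. Exposure: 24 h. Detection: fluorescence of labelled RT-PCR products separated by capillary electrophoresis; upward fit versus DMSO.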

Assay [9] deals with Hepatocyte nuclear factor 4-alpha (Homo sapiens) (UniProt P41235). Kind of assay: ATG_HNF4a_TRANS: Attagene TRANS-FACTORIAL HepG2 Assay for human Hepatocyte Nuclear Factor 4 alpha (HNF4a) (AID 2282982). The following applies: HepG2 HNF4a transactivation reporter, mRNA readout. The gist of the method:
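Transfected HepG2 reporter cells are dosed for 24 h; reporter RNA is reverse-transcribed, amplified, fluorescently labelled and HpaI-digested before CE sizing. Positive-direction fit against DMSO.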

Results filed as inconclusive are left out. Activity calls are given as the source filed them. How the source made its calls, unless noted: active means hit-call score of the fitted dose curve at least 0.9, where 1 is the maximum; inconclusive means response in the unintended direction; inactive means score below 0.9.

Sequence of Oxysterols receptor LXR-alpha (Homo sapiens) (Q13133 whole entry, looked up, the tested form may be a part): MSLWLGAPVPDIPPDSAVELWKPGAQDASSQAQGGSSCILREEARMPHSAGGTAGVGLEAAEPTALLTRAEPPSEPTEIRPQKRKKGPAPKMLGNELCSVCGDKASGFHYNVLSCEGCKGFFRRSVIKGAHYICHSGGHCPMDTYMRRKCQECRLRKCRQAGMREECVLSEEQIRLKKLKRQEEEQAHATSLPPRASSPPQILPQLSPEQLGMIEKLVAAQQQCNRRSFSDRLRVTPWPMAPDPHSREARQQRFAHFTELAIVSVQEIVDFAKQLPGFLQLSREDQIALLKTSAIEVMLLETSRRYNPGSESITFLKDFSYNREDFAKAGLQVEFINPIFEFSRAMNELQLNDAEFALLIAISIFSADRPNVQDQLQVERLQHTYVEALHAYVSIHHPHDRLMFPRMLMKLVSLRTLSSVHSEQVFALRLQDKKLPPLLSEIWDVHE
Sequence of Nuclear receptor subfamily 4 group A member 2 (Homo sapiens) (P43354 whole entry, looked up): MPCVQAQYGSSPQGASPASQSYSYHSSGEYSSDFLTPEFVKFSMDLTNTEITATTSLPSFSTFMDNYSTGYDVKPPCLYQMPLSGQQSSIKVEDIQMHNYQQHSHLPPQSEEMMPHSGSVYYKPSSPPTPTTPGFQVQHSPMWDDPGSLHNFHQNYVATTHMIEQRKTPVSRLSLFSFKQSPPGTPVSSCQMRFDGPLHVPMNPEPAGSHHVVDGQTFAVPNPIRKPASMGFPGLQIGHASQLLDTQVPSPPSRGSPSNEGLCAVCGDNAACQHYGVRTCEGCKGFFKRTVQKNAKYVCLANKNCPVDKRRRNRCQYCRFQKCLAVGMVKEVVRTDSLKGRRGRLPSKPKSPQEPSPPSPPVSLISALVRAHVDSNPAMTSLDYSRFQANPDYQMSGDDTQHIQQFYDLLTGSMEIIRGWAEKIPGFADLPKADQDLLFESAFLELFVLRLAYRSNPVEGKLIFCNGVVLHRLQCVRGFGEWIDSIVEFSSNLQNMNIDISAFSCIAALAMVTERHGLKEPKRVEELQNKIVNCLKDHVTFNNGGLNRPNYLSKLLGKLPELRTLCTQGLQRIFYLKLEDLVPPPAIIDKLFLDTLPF
Sequence of Oxysterols receptor LXR-beta (Homo sapiens) (P55055 whole entry, looked up, the tested form may be a part): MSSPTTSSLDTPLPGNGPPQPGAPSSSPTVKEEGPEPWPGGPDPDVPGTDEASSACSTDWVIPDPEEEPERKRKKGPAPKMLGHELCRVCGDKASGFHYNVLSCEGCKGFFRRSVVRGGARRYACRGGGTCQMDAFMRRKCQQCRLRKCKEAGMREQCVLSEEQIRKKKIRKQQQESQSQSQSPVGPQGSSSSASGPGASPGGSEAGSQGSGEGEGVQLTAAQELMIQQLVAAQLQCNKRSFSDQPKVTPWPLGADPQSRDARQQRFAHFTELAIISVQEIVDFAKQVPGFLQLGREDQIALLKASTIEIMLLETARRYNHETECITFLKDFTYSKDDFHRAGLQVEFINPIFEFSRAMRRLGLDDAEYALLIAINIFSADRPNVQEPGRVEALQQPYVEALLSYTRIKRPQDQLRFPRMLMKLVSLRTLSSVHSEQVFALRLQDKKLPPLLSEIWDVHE
Sequence of Hepatocyte nuclear factor 4-alpha (Homo sapiens) (P41235 whole entry, looked up): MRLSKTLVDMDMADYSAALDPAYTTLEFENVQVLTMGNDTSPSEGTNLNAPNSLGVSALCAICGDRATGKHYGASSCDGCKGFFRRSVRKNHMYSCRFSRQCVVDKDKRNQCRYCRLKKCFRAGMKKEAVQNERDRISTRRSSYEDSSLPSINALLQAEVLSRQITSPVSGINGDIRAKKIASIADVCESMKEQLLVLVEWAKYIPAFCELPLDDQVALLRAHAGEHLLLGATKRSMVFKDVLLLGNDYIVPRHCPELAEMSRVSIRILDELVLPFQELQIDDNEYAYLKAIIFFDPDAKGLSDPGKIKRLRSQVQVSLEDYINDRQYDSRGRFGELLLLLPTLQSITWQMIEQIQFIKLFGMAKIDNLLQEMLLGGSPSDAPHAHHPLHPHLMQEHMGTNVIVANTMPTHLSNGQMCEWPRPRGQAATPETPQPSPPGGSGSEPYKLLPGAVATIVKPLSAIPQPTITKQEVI
Sequence of Transcriptional activator Myb (Homo sapiens) (P10242 whole entry, looked up): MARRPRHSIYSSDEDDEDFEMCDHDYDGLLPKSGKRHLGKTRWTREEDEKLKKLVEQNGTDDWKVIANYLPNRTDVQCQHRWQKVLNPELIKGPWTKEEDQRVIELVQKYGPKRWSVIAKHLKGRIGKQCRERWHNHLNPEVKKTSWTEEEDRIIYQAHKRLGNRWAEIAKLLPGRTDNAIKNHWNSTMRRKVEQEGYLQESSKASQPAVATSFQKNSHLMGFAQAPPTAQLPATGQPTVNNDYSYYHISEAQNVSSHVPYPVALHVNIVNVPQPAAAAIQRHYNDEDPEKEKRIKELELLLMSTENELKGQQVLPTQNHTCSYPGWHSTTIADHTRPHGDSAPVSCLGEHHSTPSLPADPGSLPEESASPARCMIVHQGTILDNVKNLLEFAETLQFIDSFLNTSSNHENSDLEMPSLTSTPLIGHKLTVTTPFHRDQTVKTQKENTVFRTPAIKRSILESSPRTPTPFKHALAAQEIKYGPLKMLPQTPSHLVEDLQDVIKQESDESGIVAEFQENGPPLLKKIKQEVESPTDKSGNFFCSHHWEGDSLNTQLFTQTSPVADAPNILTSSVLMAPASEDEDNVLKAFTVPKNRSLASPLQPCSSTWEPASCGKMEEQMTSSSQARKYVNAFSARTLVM

In the case of `Cc1ccc(N)cc1Cl`, the call in assay [1], in [2], in [3], in assay [4], in [5] and in [6] was inactive.
For the compound `C=CCc1ccc(OC)cc1`, the compound was called inactive in assay [1], in [3], in [7], in assay [8], in assay [4] and in [5]. Moreover, the outcome in assay [6] was inactive.
In the case of `ClCCBr`, the compound was classed as inactive in [1], in assay [3], in [7], in [8], in [4] and in [5]. In assay [6], the call was inactive.
`BrCCBr`: the call in assay [1], in [2], in assay [8], in assay [4], in [5] and in [6] was inactive.
On to `C(=NC1CCCCC1)=NC1CCCCC1`, for which the call in assay [1], in assay [9], in assay [3], in assay [4] and in [6] was inactive.
The AC50 is the concentration at which the activity in the assay is half-maximal. Take `CC(=O)c1cc(C(C)(C)C)cc2c1CCC2(C)C`: the compound was classed as inactive in assay [1], in assay [2], in assay [7], in assay [4] and in assay [5]. The AC50 was 27.3 µM (active) in assay [8] and 74.2 µM (active) in assay [6].
In the case of `CC(C)CCCCCCOC(=O)c1ccccc1C(=O)OCCCCCCC(C)C`, the result in assay [1], in assay [9], in assay [4], in assay [5] and in assay [6] was inactive.
As to `ClCC(Cl)CCl`, the call in assay [1], in assay [3], in [7], in assay [8], in assay [4] and in [5] was inactive. In assay [6], the compound was called inactive.
In the case of `CCC(=O)C(CC(C)N(C)C)(c1ccccc1)c1ccccc1` (centres undefined), the call in assay [1], in assay [2], in assay [7], in assay [4] and in [6] was inactive.
With `O=C1C(Cl)=C(Cl)C(=O)c2ccccc21`, the result in [1], in assay [3], in [7], in assay [8], in [4] and in [5] was inactive. Moreover, in [6], the compound was classed as inactive.
For the compound `CC(C)(c1ccccc1)c1ccc(O)c(C(C)(C)c2ccccc2)c1`, the compound was called inactive in assay [1], in [3], in assay [8] and in assay [4]. For the same compound, the AC50 in assay [5] was 6.39 µM (active); in assay [6] it was 8.31 µM (active).
Turning to `COc1ccc(C=O)cc1`, the call in assay [1], in assay [9], in assay [3], in assay [4] and in [6] was inactive.
With `CCN1CCC2(CC1)COc1cc3c(cc12)N(C(=O)c1ccc(-c2ccc(-c4nnc(C)o4)cc2C)cc1)CC3`, the call in [1], in [7], in assay [4] and in [6] was inactive. In assay [2], the AC50 is 1.01 µM (active).
Regarding `O=S(=O)(c1ccc(Cl)cc1)c1ccc(Cl)cc1`, the outcome in assay [1], in assay [2], in assay [3], in assay [4], in [5] and in [6] was inactive.
Consider `COC(=O)Cc1ccccc1`, for which the outcome in assay [1], in [3], in [7], in assay [8], in assay [4] and in assay [5] was inactive. The result in [6] was inactive.
`COc1ccc(OC)c(C=O)c1`: the compound was called inactive in assay [1], in assay [9], in [7], in [8], in [4] and in assay [5]. Moreover, the result in assay [6] was inactive.
On to `O=C1CCCN1`, for which the result in assay [1], in assay [3], in assay [4] and in assay [6] was inactive.
For `COS(=O)(=O)c1ccc(C)cc1`, the compound was called inactive in [1], in assay [9], in assay [7], in assay [8], in [4] and in assay [5]. In assay [6], the outcome was inactive.
Consider `CCOC(=O)CP(=O)(OCC)OCC`, for which the call in [1], in [9], in [7], in [8], in assay [4] and in assay [6] was inactive.
Take `O=[N+]([O-])c1ccc(O)c([N+](=O)[O-])c1`: the outcome in [1], in [2], in assay [3], in assay [4] and in assay [6] was inactive.
`CN(CCCC(=O)c1cccnc1)N=O`: the call in assay [1], in [9], in assay [3], in [7], in assay [4] and in [5] was inactive. In addition, the compound was classed as inactive in assay [6].
Turning to `CC(=O)C=C(C)C`, the call in assay [2], in [3], in [7], in assay [8], in assay [4] and in [5] was inactive. In [6], the outcome was inactive.
Regarding `c1cc[c]([Hg][c]2ccccc2)cc1`, the outcome in assay [2], in assay [9], in assay [3], in assay [7], in assay [8] and in assay [4] was inactive. The AC50 in assay [6] is 20.6 µM (active).
Consider `CC(C)c1cccc(C(C)C)c1O`, for which the compound was called inactive in assay [2], in assay [3], in assay [7], in assay [8], in assay [4] and in assay [5]. Besides, the outcome in assay [6] was inactive.
As to `Clc1ccc(C2(Cn3cncn3)CC(Br)CO2)c(Cl)c1` (centres undefined), the call in [2], in assay [9], in assay [3], in assay [7], in [8] and in assay [4] was inactive. Moreover, the compound was classed as inactive in assay [6]. Further, the AC50 in assay [5] was 47 µM (active).
On to `CC(C)OC(=O)Nc1ccccc1`, for which the compound was called inactive in assay [2], in assay [3], in assay [7], in assay [4], in [5] and in [6].
In the case of `O=C(NCO)NCO`, the compound was classed as inactive in [2], in assay [9], in assay [3], in assay [4], in assay [5] and in assay [6].
For the compound `NC(=S)Nc1ccccc1`, the compound was classed as inactive in [2], in assay [9], in assay [3], in [7], in assay [4] and in assay [6].
Regarding `COP(=S)(OC)Oc1c(Cl)cc(C)cc1Cl`, the outcome in [2], in assay [7], in [8], in [4], in assay [5] and in assay [6] was inactive.
With `CCOP(=O)(CN(CCO)CCO)OCC`, the call in assay [2], in assay [3], in assay [7], in assay [8], in assay [4] and in [5] was inactive. Moreover, in assay [6], the outcome was inactive.
Consider `NNC(=S)NN`, for which the call in assay [2], in [3], in [7], in assay [4] and in assay [6] was inactive.
In the case of `Cc1cc(=O)[nH]o1`, the compound was called inactive in assay [2], in assay [9], in [3], in [7], in [4] and in assay [5]. For the same compound, the result in assay [6] was inactive.
